From PubChem BioAssay come the findings set out here.

Each structure is given as a SMILES string. The source made the active and inactive calls.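 How the source made its calls, unless noted: active means compounds lowering colon cancer cell viability after pretreatment blocking the GSK3B kinase; inactive means the rest.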

The nature of assay [1]: Wnt pathway potentiators raising nuclear beta-catenin – imaging, WNT3A-conditioned medium, mouse C2C12, NPC library, primary screen (AID 1117326; in the data active means nuclear beta-catenin stimulation mostly above about 4.2%, no sharp cut-off; inactive means mostly below about 10%; further: reference of the scale not given here). The conditions noted are these: stronger effect = higher value.
Assay [2] can be described thus: stimulators of insulin release from INS-1E, primary screen, cell-based, 5 mM glucose, NPC library (AID 1117329;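 active means compound raises insulin release from rat beta cells at 5 mM glucose, no numeric limit stated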; further: reference of the scale not given here). The conditions noted are these: rat INS-1E insulin secretion, at 10 µM, stronger effect = higher value.
Assay [3] in a line: growth inhibition of GSK3B-pretreated HCT116 cells – cell-based, CellTiter-Glo, 0.2 to 20 µM (AID 1117336). The conditions noted are these: HCT116 viability after GSK3B inhibitor, at 20 µM, stronger effect = higher value.
Assay [4] in a line: inhibition of endothelial tube formation, primary screen, imaging, VEGF stimulated, CD31 staining, tube area, NPC library (AID 1117340;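 active means compound that reduces growth-factor-driven endothelial tube area in a mixed cell culture, no cutoff stated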). The conditions noted are these: VEGF-stimulated ADSC/ECFC co-culture, at 10 µM, stronger effect = higher value.
The nature of assay [5]: GLP1 release stimulators, primary, NCI-H716, NPC library (AID 1117341;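 active means compound raises GLP1 secretion from the human gut endocrine cells, with no numeric limit stated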; further: reference of the scale not given here). Conditions: NCI-H716 cells, at 10 µM, stronger effect = higher value.
The nature of assay [6]: HCT116 colon cancer cell growth inhibition, primary screen, CellTiter-Glo luminescence, NPC library (AID 1117342;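 active means compounds that lower survival of HCT116 colon cancer cells in the luminescence readout, no numeric limit stated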). The conditions noted are these: at 20 µM (top of the series).
Assay [7] is described as follows: reduced SW480 viability measured with CellTiter-Glo, NPC library, primary (AID 1117343;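 active means compounds that lower viability of the colon cancer cells in the luminescence readout, with no numeric limit stated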). Conditions: CellTiter-Glo luminescence; at 20 µM (top of the series).
The nature of assay [8]: NPC library primary testing for decreased DLD-1 cell viability via CellTiter-Glo (AID 1117346;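 active means compounds that lower survival of DLD-1 colon cancer cells in the luminescence readout, no cutoff given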). Conditions: DLD-1 viability, CellTiter-Glo luminescence; at 20 µM (top of the series).

Turning to `CC(C)C(=O)Nc1cccc(C(F)(F)F)c1`, the nuclear beta-catenin stimulation in assay [1] (at 10 µM) is 1% (inactive); in assay [1] (stimulation, at 2 µM) it was 1.2%. In addition, the insulin secretion stimulation in assay [2] is 2.1% (inactive). For the same compound, in assay [3], the viability decrease is 9.3% (inactive). For the same compound, in assay [4], the tube area decrease was -5.2% (inactive). Further, in assay [5], the GLP1 secretion stimulation is 4.8% (inactive). Besides, the inhibition of viability in assay [6] is 0.9% (inactive). In addition, the viability decrease (inhibition) is -24.6% (inactive) in assay [7] and -1% (inactive) in assay [8].

`COc1cc2nc(Cl)nc(N)c2cc1OC`: the nuclear beta-catenin stimulation in assay [1] (at 10 µM) is 0.1% (inactive); in assay [1] (stimulation, at 2 µM), -1.5%. Besides, in assay [2], the insulin secretion stimulation was 2.8% (inactive). For the same compound, the viability decrease in assay [3] was 13.3% (inactive). The tube area decrease in assay [4] was 9.3% (inactive). Further, the GLP1 secretion stimulation in assay [5] is 0.6% (inactive). In addition, the inhibition of viability in assay [6] was 22.3% (inactive). The viability decrease (inhibition) in assay [7] was -4.5% (inactive); in assay [8], 21.8% (inactive).

On to `CCN1CCCC1=O`, for which the nuclear beta-catenin stimulation in assay [1] (at 10 µM) is -0.1% (inactive); in assay [1] (stimulation, at 2 µM), 2.9%. Further, the insulin secretion stimulation in assay [2] was 2.6% (inactive). In addition, the viability decrease in assay [3] is 18.7% (inactive). For the same compound, the tube area decrease in assay [4] was -19.9% (inactive). In addition, in assay [5], the GLP1 secretion stimulation was 4.1% (inactive). The inhibition of viability in assay [6] was -2.03% (inactive). Further, the viability decrease (inhibition) in assay [7] was -20.4% (inactive); in assay [8] it was -9.9% (inactive).

In the case of `CCC(C(=O)O)c1ccc(N2Cc3ccccc3C2=O)cc1` (centres undefined), the nuclear beta-catenin stimulation was 0.8% (inactive) in assay [1] (at 10 µM) and -0.1% in assay [1] (stimulation, at 2 µM). Also, the insulin secretion stimulation in assay [2] is 1.25% (inactive). Also, the viability decrease in assay [3] was 15.4% (inactive). Besides, the tube area decrease in assay [4] is -24.8% (inactive). Moreover, the GLP1 secretion stimulation in assay [5] is 1% (inactive). For the same compound, in assay [6], the inhibition of viability was -4.3% (inactive). The values for the viability decrease (inhibition) in assay [7] and in assay [8] were -8.7% (inactive) and -10% (inactive), respectively.

As to `CC(=O)O[C@H]1CC[C@@]2(C)C(=CC[C@@H]3[C@@H]2CC[C@]2(C)C(C(C)=O)=CC[C@@H]32)C1`, the nuclear beta-catenin stimulation was 3.7% (inactive) in assay [1] (at 10 µM) and 0.6% in assay [1] (stimulation, at 2 µM). In assay [2], the insulin secretion stimulation was 0.2% (inactive). For the same compound, the viability decrease in assay [3] is 48% (inactive). Moreover, the tube area decrease in assay [4] is 9.9% (inactive). In addition, the GLP1 secretion stimulation in assay [5] was -2% (inactive). Moreover, in assay [6], the inhibition of viability was 25.8% (inactive). The viability decrease (inhibition) was 60.1% (active) in assay [7] and 14.9% (inactive) in assay [8].

`CCS(=O)(=O)c1ccc(OC)c(C(=O)OC)c1`: the nuclear beta-catenin stimulation in assay [1] (at 10 µM) is -0.3% (inactive); in assay [1] (stimulation, at 2 µM) it was -1.7%. In addition, the insulin secretion stimulation in assay [2] was 0.9% (inactive). For the same compound, the viability decrease in assay [3] is -5.9% (inactive). Moreover, in assay [4], the tube area decrease is -10% (inactive). Further, in assay [5], the GLP1 secretion stimulation was 1% (inactive). Also, in assay [6], the inhibition of viability was 7.3% (inactive). The results for the viability decrease (inhibition) in assay [7] and in assay [8] were -1.8% (inactive) and 8.8% (inactive), respectively.

In the case of `CCN[C@@H]1C[C@H](N)[C@@H](OC2OC(CN)=CCC2N)[C@H](O)[C@H]1O[C@H]1OC[C@](C)(O)[C@H](NC)[C@H]1O` (some centres undefined), the nuclear beta-catenin stimulation in assay [1] (at 10 µM) is 1.3% (inactive); in assay [1] (stimulation, at 2 µM), 0%. For the same compound, the insulin secretion stimulation in assay [2] is 0.5% (inactive). In assay [3], the viability decrease is -7.4% (inactive). The tube area decrease in assay [4] was 0.9% (inactive). In assay [5], the GLP1 secretion stimulation was -0.5% (inactive). In addition, the inhibition of viability in assay [6] is -2.2% (inactive). Besides, the viability decrease (inhibition) in assay [7] was -1.7% (inactive); in assay [8], 3.7% (inactive).

`CCOC(=O)C1=C(O)c2ccccc2S(=O)(=O)N1C`: the nuclear beta-catenin stimulation is -1.5% (inactive) in assay [1] (at 10 µM) and -0.7% in assay [1] (stimulation, at 2 µM). Moreover, in assay [2], the insulin secretion stimulation is 0.9% (inactive). In assay [3], the viability decrease was -6% (inactive). For the same compound, the tube area decrease in assay [4] was -19.5% (inactive). Besides, the GLP1 secretion stimulation in assay [5] is -4% (inactive). Also, in assay [6], the inhibition of viability was 10.3% (inactive). Besides, the viability decrease (inhibition) in assay [7] is 12% (inactive); in assay [8], 4.2% (inactive).

On to `CN(C)c1ccc(C(=C2C=CC(=[N+](C)C)C=C2)c2ccccc2)cc1`, for which the nuclear beta-catenin stimulation in assay [1] (at 10 µM) is 4.5% (active); in assay [1] (stimulation, at 2 µM), 63.1%. Further, the insulin secretion stimulation in assay [2] is 0.2% (inactive). Besides, the viability decrease in assay [3] is 100% (active). Moreover, the tube area decrease in assay [4] was 109% (active). Besides, the GLP1 secretion stimulation in assay [5] was 0.7% (inactive). The inhibition of viability in assay [6] is 99.7% (active). Moreover, the viability decrease (inhibition) in assay [7] and in assay [8] was 102% (active) in each case.

Regarding `CC(C)(C)c1cc(C=O)cc(C(C)(C)C)c1O`, the nuclear beta-catenin stimulation was 2% (inactive) in assay [1] (at 10 µM) and 4.1% in assay [1] (stimulation, at 2 µM). Also, the insulin secretion stimulation in assay [2] was 1.1% (inactive). In assay [3], the viability decrease was 19.1% (inactive). The tube area decrease in assay [4] is 10.5% (inactive). Moreover, the GLP1 secretion stimulation in assay [5] was 0.6% (inactive). In addition, the inhibition of viability in assay [6] is 4.5% (inactive). In addition, the viability decrease (inhibition) in assay [7] was -22.1% (inactive); in assay [8], -10% (inactive).

For the compound `O=C(Nc1ccc(Oc2ccc(Cl)cc2)c(Cl)c1)c1cc(I)cc(I)c1O`, the nuclear beta-catenin stimulation in assay [1] (at 10 µM) was 6.2% (inactive); in assay [1] (stimulation, at 2 µM) it was 1.3%. In addition, in assay [2], the insulin secretion stimulation is 0.2% (inactive). Also, the viability decrease in assay [3] was 122% (active). The tube area decrease in assay [4] was 109% (active). The GLP1 secretion stimulation in assay [5] was 29.8% (active). Further, the inhibition of viability in assay [6] is 128% (active). Also, the viability decrease (inhibition) in assay [7] is 161% (active); in assay [8], 102% (active).

Take `Cc1c(F)cc2c(=O)c(C(=O)O)cn3c2c1CCC3C` (centres undefined): the nuclear beta-catenin stimulation in assay [1] (at 10 µM) is 1.9% (inactive); in assay [1] (stimulation, at 2 µM), 1.5%. In addition, the insulin secretion stimulation in assay [2] was -1.9% (inactive). Also, the viability decrease in assay [3] was -181% (inactive). The tube area decrease in assay [4] is -28% (inactive). For the same compound, the GLP1 secretion stimulation in assay [5] is 1.5% (inactive). Further, the inhibition of viability in assay [6] is 0.65% (inactive). Further, the viability decrease (inhibition) is -16.3% (inactive) in assay [7] and -3% (inactive) in assay [8].

On to `CCc1cc2cc(OC)c(OC)cc2c(Cc2ccccc2)n1`, for which the nuclear beta-catenin stimulation in assay [1] (at 10 µM) is 7.1% (inactive); in assay [1] (stimulation, at 2 µM), 3.1%. Moreover, the insulin secretion stimulation in assay [2] was 15.8% (inactive). In addition, the viability decrease in assay [3] was 46.2% (inactive). The tube area decrease in assay [4] was 18.5% (inactive). Also, the GLP1 secretion stimulation in assay [5] was 3.6% (inactive). In assay [6], the inhibition of viability is 41.3% (inactive). Moreover, the viability decrease (inhibition) was -9.7% (inactive) in assay [7] and 25.5% (inactive) in assay [8].

In the case of `CCCCCCCCCCCCCCCC(=O)OC(C)C`, the nuclear beta-catenin stimulation in assay [1] (at 10 µM) is 0.6% (inactive); in assay [1] (stimulation, at 2 µM), 1.3%. For the same compound, the insulin secretion stimulation in assay [2] was 2.3% (inactive). In addition, the viability decrease in assay [3] is -9.5% (inactive). The tube area decrease in assay [4] is -17.7% (inactive). The GLP1 secretion stimulation in assay [5] was -1.2% (inactive). Besides, the inhibition of viability in assay [6] is 3.07% (inactive). Besides, the viability decrease (inhibition) in assay [7] was -0.2% (inactive); in assay [8], -1.5% (inactive).

Consider `CCCCCCCCCCCCOS(=O)(=O)O`, for which the nuclear beta-catenin stimulation in assay [1] (at 10 µM) was 2.3% (inactive); in assay [1] (stimulation, at 2 µM), 1.9%. The insulin secretion stimulation in assay [2] was 0.9% (inactive). In addition, the viability decrease in assay [3] is -7.5% (inactive). For the same compound, in assay [4], the tube area decrease was 4.9% (inactive). The GLP1 secretion stimulation in assay [5] is 15.2% (inactive). Further, the inhibition of viability in assay [6] was -7.97% (inactive). The viability decrease (inhibition) was -57.7% (inactive) in assay [7] and -12.9% (inactive) in assay [8].

On to `CCN(CC)CCOc1ccccc1C(=O)CCc1ccccc1`, for which the nuclear beta-catenin stimulation in assay [1] (at 10 µM) was -0.8% (inactive); in assay [1] (stimulation, at 2 µM), -1.7%. In addition, the insulin secretion stimulation in assay [2] was 70% (active). Further, the viability decrease in assay [3] was 14.5% (inactive). For the same compound, the tube area decrease in assay [4] is 0.9% (inactive). Moreover, the GLP1 secretion stimulation in assay [5] was 5.2% (inactive). Also, the inhibition of viability in assay [6] was 61.9% (active). In addition, the viability decrease (inhibition) in assay [7] is 50.7% (active); in assay [8], 23.2% (inactive).
